The campaign covered roughly 16,000 compounds. About 5,800 (36%) were called active. Another 23% or so got no clear call; they are omitted. Calls come from the whole dose curve; as a rule, active = well fitted curve in the direction sought with a large enough effect; inconclusive = small, poorly fitted or top-dose-only effect, or effect the other way; inactive = no such curve, though single readings can be large or run the other way. The list shows a part of the results.
Molecular target: Cytochrome P450 2C19 (Homo sapiens) (UniProt P33261)
Sequence (P33261 whole entry, looked up): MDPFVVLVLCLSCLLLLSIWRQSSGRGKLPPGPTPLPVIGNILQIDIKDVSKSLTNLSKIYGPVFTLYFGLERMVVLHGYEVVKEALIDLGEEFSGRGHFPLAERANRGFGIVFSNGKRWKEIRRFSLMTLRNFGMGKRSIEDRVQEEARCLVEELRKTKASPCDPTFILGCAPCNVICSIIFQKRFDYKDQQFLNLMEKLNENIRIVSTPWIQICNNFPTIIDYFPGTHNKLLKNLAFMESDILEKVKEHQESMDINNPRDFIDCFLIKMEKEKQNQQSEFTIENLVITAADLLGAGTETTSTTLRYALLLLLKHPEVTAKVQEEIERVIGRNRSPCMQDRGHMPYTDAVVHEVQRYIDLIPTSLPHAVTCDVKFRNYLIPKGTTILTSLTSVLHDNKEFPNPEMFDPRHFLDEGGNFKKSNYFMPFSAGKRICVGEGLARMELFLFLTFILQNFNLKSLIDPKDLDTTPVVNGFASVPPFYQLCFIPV
Assay: Cytochrome panel assay with activity outcomes
Settings: recombinant CYP, pro-luciferin dealkylation, luminescence, p450-cyp2c19; series mostly up to 57.1 µM; activity, negative = inhibition: at the top concentration
% is set by controls: 0 for no effect and ±100 for the full control effect.

AC50, inactive:
N[C@H](CCC(=O)NCS(=O)(=O)O)C(=O)O
CN(C)CCO[C@](C)(c1ccccc1)c1ccccn1

AC50, active:
N=C(c1ccc2ccccc2c1)c1ccccc1Cc1ccccc1 3.98 µM
CCN(CC)C(=O)Cn1cc(/C=C(\C#N)C(=O)N2CCN(c3ccccc3)CC2)c2ccccc21 2 µM
O=C(N/N=C/c1ccc2cccc(OCc3ccccc3)c2n1)c1ccc(Br)cc1 3.55 µM
COc1cc(/C=N/NC(N)=O)c(Br)cc1OCC(=O)Nc1ccccc1C 11.2 µM
Cc1ccc(/C=C/C2=Cc3c(sc(NC(=O)CSc4n[nH]c(N)n4)c3C#N)C(C)(C)C2)o1 4.47 µM
COC(=O)c1ccc(Oc2nc(N(C)C)nc(N3CCOCC3)n2)cc1 14.1 µM
O=C(c1cccc(F)c1)N1CCC2(CCN(Cc3nccs3)CC2)CC1 1.58 µM
COc1ccc(-c2cc(C(F)(F)F)n3nc(C(=O)N4CCCCC4)cc3n2)cc1 14.1 µM
O=C(c1cnc(N2CCN(c3ncccn3)CC2)c2ccccc12)N1CCN(c2ncccn2)CC1 10 µM
CN(C)c1ccc(-c2cc(-n3ccnc3)ncn2)cc1 7.94 µM
Oc1ccc(Cc2cc(Cl)cc(Cl)c2O)cc1Cl 1.26 µM
NC(=S)N/N=C/c1ccccc1OCc1cccc(Cl)c1 2.24 µM
Oc1c(C(O)(c2ccccc2)c2ccc3ccccc3c2O)ccc2ccccc12 0.794 µM
C/C(=C\C(=O)c1ccc(Cl)cc1)NCc1ccc2c(c1)OCO2 2.51 µM
CC(=O)c1ccc(-n2nnnc2SCC(=O)Nc2cccc(NC(=O)c3ccco3)c2)cc1 3.16 µM
Cc1cccc(N(NC(=O)C(C)(C)O)C(=O)c2ccccc2)c1 20 µM
CCCCC(=O)NC(Nc1cc(C)ccn1)(C(=O)OCC)C(F)(F)F (stereo not drawn) 1.41 µM
O=C(COC(=O)c1cccc(S(=O)(=O)N2CCN(c3ccccc3)CC2)c1)NCc1ccco1 0.708 µM
O=C(Nc1cccc(C(F)(F)F)c1)N(Cc1ccc(Cl)cc1)CC(O)C(F)(F)F (stereo not drawn) 3.98 µM
COC(=O)[C@@]1(Cc2ccc(F)cc2)[C@H]2c3cc(C(=O)N4CCCC4)n(CCc4ccc(OC)c(Br)c4)c3C[C@H]2CN1C(=O)c1ccccc1 5.01 µM
O=C(O)c1ccc(SSc2ccc(C(=O)O)cn2)nc1 2.51 µM
c1ccc(CNc2ncncc2-c2ccc3c(c2)OCO3)cc1 0.501 µM
CC(=O)c1cn(CC(=O)Nc2c(C)cccc2C)c2ccccc12 7.08 µM
S=C1SCN(CCN2CCOCC2)CN1Cc1ccccc1 10 µM
Fc1ccc(Nc2ncncc2-c2ccccc2C(F)(F)F)cc1 7.94 µM
Cc1cc(Cn2cnc3c2C[C@@H](C(=O)O)N(C(=O)C(c2ccccc2)c2ccccc2)C3)ccc1N(C)C 1.58 µM
CCN(CC)S(=O)(=O)c1ccc2c3c(cccc13)C(=O)S2 1 µM
Cc1cccc(C(=O)NC2CCN(C(=S)NCc3ccco3)CC2)c1 28.2 µM
O=c1c2ccccc2c(-c2ccccc2)nn1Cc1ccc(Cl)cc1 1.12 µM
Cc1cc([N+](=O)[O-])nn1Cc1ccccc1F 11.2 µM
CCOC(=O)N1CCN(C(=O)C(CC)n2nc(C)c3sc4ccccc4c3c2=O)CC1 (stereo not drawn) 20 µM
O=C1/C(=C/c2ccccc2)[C@@H](NC2CCCCC2)c2ccccc21 1.26 µM
COc1ccccc1-c1nc(N(C)Cc2ccco2)c2ccccc2n1 20 µM
O=C(O)[C@H]1C[C@@H](CP(=O)(O)O)CCN1 7.94 µM
C[C@@H]1CN(CCCn2c3ccccc3c3ccccc32)C[C@H](C)N1 3.16 µM
N#Cc1c(N2CCCCC2)nc(N)c2c(N)nc3c(c12)CC(c1ccccc1)O3 (stereo not drawn) 6.31 µM
CCCC[C@@H]1C[C@H]1C(NC(=O)c1ccco1)c1ccc(C(=O)OC)cc1 (stereo partly drawn) 1 µM
O=C(N/C(=C/c1ccc(Br)cc1)c1nc2ccccc2[nH]1)c1ccco1 3.16 µM
COc1cc2c(CCNC(C)=O)c[nH]c2cc1Cl 5.01 µM
CC(=O)Nc1ccc(OCC(O)Cn2cnc3ccccc32)cc1 (stereo not drawn) 22.4 µM
CCc1cc2c(NCc3ccco3)ncnc2s1 4.47 µM
Cc1ccc2nc(N/N=C/c3ccccc3C#N)nc(-c3ccccc3)c2c1 10 µM
Cc1cccc(N2CCN(C(=O)CSCc3c(C)noc3C)CC2)c1C 17.8 µM
Cc1ccc(NC(=S)Nc2nc(CC(=O)Nc3ccccc3)cs2)cc1 3.98 µM
COc1ccc(C(=O)Nc2scc(-c3ccc(Cl)cc3Cl)c2C(N)=O)cc1 1.26 µM
CC(C)COc1ccc(C(=O)Nc2scc(-c3ccc(Cl)cc3Cl)c2C(N)=O)cc1 2.82 µM

activity, negative = inhibition, inactive:
O=C1[C@@H]2[C@H]3[C@H](O)[C@H](O)C/C(=N/OCc4ccccc4)[C@@H]3CC[C@H]2C(=O)N1c1ccc(F)cc1F -20.4% [at 11.4 µM]
Cc1oc(-c2cccc(Cl)c2)[n+]([O-])c1C -28.5%
CC(=O)NCCNc1cc(-c2ccccc2C)ncn1 9.99%
OC[C@@H]1O[C@@H](n2cnc3c(NC4CCCC4)ncnc32)[C@@H](O)[C@H]1O -9.07%
Cn1c(=O)c(-c2ccc(Cl)cc2)nc2cnc(OCc3ccccc3)nc21 12.8%
Cc1nc2cnc(N3CCN(C)CC3)nc2n(Cc2cccs2)c1=O -6.25%
CCN1C/C(=C\c2cccc(C)c2)c2nc3ccccc3c(C(=O)O)c2C1 -22.5%
Cc1cccc(Nc2cc(Cl)nc(SCC(=O)O)n2)c1C -19.1%
Cn1cccc1C(=O)N1CCC2(CC1)CCN(c1ccc(-c3ccccc3)cc1)CC2 9.67%
Cc1ccc(-n2nnnc2SCC(=O)NNC(=O)c2ccco2)c(C)c1 -28.9%
C[N+](C)(C)CCOC(N)=O 22.8% [at 25.6 µM]
CC(C(=O)Nc1cccnc1)N1C(=O)C2C3C=CC(C3)C2C1=O (stereo not drawn) 18.2%
CCCC(=O)Nc1cc(-c2cn3cccnc3n2)ccc1OC -18.8%
Cc1cc(C)n(-c2nc(NCC(C)O)c3c4c(sc3n2)COC(C)(C)C4)n1 (stereo not drawn) -19.4%
C=CCN1C(=NC(=O)CC)SC2CS(=O)(=O)CC21 (stereo not drawn) -1.43%
CN1CCCC2(CCN(C(=O)c3cnccn3)CC2)C1 5.74%
CCCCN(C(=O)Nc1ccc(OCC)cc1)C1CCN(C(C)=O)CC1 -14.8%
Cc1c(OC(=O)c2ccc([N+](=O)[O-])cc2)c2c(c[n+]1C)COC(C)(C)OC2 20.4%
CCOC(=O)n1ccn(C)c1=S 10.6% [at 25.6 µM]
O=C1Nc2ccccc2C(O)(C(=O)NCc2ccc3c(c2)OCO3)N1c1ccc(Cl)c(Cl)c1 (stereo not drawn) -26.2%
Cc1ccccc1C(=O)Nc1ccc(N2CCOCC2)nc1 -14.6%
O=C(Nc1ccccc1N1CCOCC1)c1ccccc1[N+](=O)[O-] -26.2%
NCc1ccccc1CC(=O)N[C@@H]1C(=O)N2C(C(=O)O)=C(CSc3nnnn3CC(=O)O)CS[C@@H]12 13.7% [at 25.6 µM]
CC(=O)NCCc1ccc(O)c(O)c1 -0.0511%
COC(=O)Nc1ccc2[nH]cc(CCNC(C)=O)c2c1 -26.7%
C=N[C@H](C(=O)N[C@@H]1C(=O)N2[C@@H]1SC(C)(C)[C@@H]2C(=O)O)c1ccccc1 -3.23% [at 25.6 µM]
COc1ccccc1S(=O)(=O)Nc1ccc(-c2nnc3n2CCCCC3)cc1 -33%
C#CCOCCCC(=O)O 22.8% [at 11.4 µM]
COc1c2ccoc2nc2c(OC)c(OC[C@H](O)C(C)(C)O)ccc12 8.3% [at 25.6 µM]
OC[C@@H](O)[C@@H](O)[C@@H](O)[C@@H](O)c1nc2ccc(Cl)cc2[nH]1 -0.441% [at 11.4 µM]
CC(=O)N=c1sc(S(N)(=O)=O)nn1C -1.35% [at 25.6 µM]
Cc1ccc(NC(=O)CSc2nnc(-c3ccncc3)o2)cc1 -29.9%
CCN(CC)CCCCCCCCOC(=O)c1cc(OC)c(OC)c(OC)c1 -15.4%
O=C1NC(=O)[C@@](Cc2ccccc2)(c2cccnc2)N1 27.6% [at 11.4 µM]
Cn1cc(-c2nc3cnc(N4CCNCC4)nc3n(-c3ccccc3)c2=O)c2ccccc21 -41.6%
Cn1cc(-c2nc3cnc(Oc4ccccc4)nc3n(C3CC3)c2=O)c2ccccc21 -13.9%
CN1CCN(c2ncc3nc(-c4cn(C)c5ccccc45)c(=O)n(C)c3n2)CC1 -41.2%
COc1ccc(-n2c(=O)c(-c3cn(C)c4ccccc34)nc3cnc(N4CCNCC4)nc32)cc1 -40.5%
O=C(O)C[C@@H](C(=O)O)C1c2ccccc2-c2ccccc21 26.9% [at 11.4 µM]
Cc1cnc(C(=O)OCC(=O)NC(C)C)cn1 -27%
NCCc1nc(-c2nc(C(=O)O)cs2)cs1 -18.8% [at 11.4 µM]
COCCn1c(=O)c(-c2ccc(OC)cc2)nc2cnc(Nc3cccc(OC)c3)nc21 -22.3%
CN1CCCN([C@@H](c2ccccc2)c2ccc(Cl)cc2)CC1 -31% [at 25.6 µM]
Oc1ccc(Br)cc1CNn1cnnc1 -29.1%
CCN(CC)CCc1nc(-c2ccccc2)no1 -20.7% [at 25.6 µM]
Cn1c(=O)c(-c2ccccc2)nc2cnc(Oc3ccccc3)nc21 -32.1%
COc1cccc(-c2cc(C(F)(F)F)n3ncc(S(=O)(=O)c4ccccc4)c3n2)c1 -17.7%
CCc1cc2c(NCCO)ncnc2s1 -1.72%
CCc1cc2c(=O)[nH]cnc2s1 -8.19%
Nc1ccccc1S(N)(=O)=O 28.3% [at 25.6 µM]
Cc1ccc2nc(N/N=C\c3cccc(C)n3)cc(C)c2c1 -12.3% [at 11.4 µM]
Cc1nc(N/N=C/c2ccccc2)nc(N(C)c2ccccc2)c1[N+](=O)[O-] -26.7%
Cc1noc(C)c1C(=O)N1CCC2(CCCN(c3ccccc3)C2)CC1 8.61%
COCCn1c(=O)c(-c2cccc(C#N)c2)nc2cnc(N3CCOCC3)nc21 12.2%
NC(=O)OC[C@H](O)COc1ccc(Cl)cc1 -26.8% [at 25.6 µM]

Reference: PubChem BioAssay AID1851 (National Center for Advancing Translational Sciences (NCATS), 2009)
